This is part of a sample that, as a whole, favours compounds with a hit. Of some 79,000 tested, about 15% had one in any assay. Rule as the data show it: active = growth inhibition above about 70%; inactive = the rest.
What was measured:
[1] = NCI Yeast Anticancer Drug Screen. Data for the rad50 strain (AID 155);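 also: 0% = growth of vehicle-only cultures of the same strain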; conditions: S. cerevisiae rad50 strain growth inhibition; at 50.0 µM; active compounds read high
In short: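 Yeast carrying a defined DNA repair defect were exposed to test compounds, and growth was compared with vehicle-treated controls to give percent inhibition.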

[2] = NCI Yeast Anticancer Drug Screen. Data for the mec2-1 strain (AID 157); conditions: S. cerevisiae mec2-1 strain, at 50.0 µM, active compounds read high
In short: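 Readout is yeast growth inhibition, normalised to vehicle-treated controls, in the mec2-1 strain exposed to compound.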

[3] = NCI Yeast Anticancer Drug Screen. Data for the sgs1 mgt1 strain (AID 161);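 also: 0% = growth of cultures given vehicle only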; conditions: S. cerevisiae sgs1 mgt1 strain, at 50.0 µM, active compounds read high
In short: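 Compounds are added to genetically altered yeast, and growth is compared with cultures given vehicle alone to give percent inhibition.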

[4] = NCI Yeast Anticancer Drug Screen. Data for the cln2 rad14 strain (AID 165);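 also: 0% = growth equal to vehicle treated cultures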; conditions: S. cerevisiae cln2 rad14 strain, at 50.0 µM, active compounds read high
In short: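 Relative to vehicle controls, growth inhibition of compound-treated cln2 rad14 yeast was recorded.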

[5] = NCI Yeast Anticancer Drug Screen. Data for the bub3 strain (AID 167); conditions: S. cerevisiae bub3 mutant strain, at 50.0 µM, active compounds read high
In short: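 Compounds were applied to a genetically altered yeast strain carrying a cell-cycle control defect. Growth inhibition was scored against vehicle-treated controls.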

[6] = NCI Yeast Anticancer Drug Screen. Data for the mlh1 rad18 strain (AID 175); conditions: S. cerevisiae mlh1 rad18 strain growth inhibition; at 50.0 µM; active compounds read high
In short: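 Test agents were incubated with a yeast strain of defined genotype (DNA damage repair defect). Inhibition of growth was derived by comparison with vehicle-exposed cultures.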

Measured: growth inhibition

C[C@]12CCC(=O)C(O)=C1CCC2=O
inactive: [1] 2.6% | [2] -7.35% | [3] -5.3% | [4] -14.9% | [5] 3.8% | [6] 4.5%

CC1(C)CC([N+](C)(C)CCCCCC[N+](C)(C)C2CC(C)(C)N(O)C(C)(C)C2)CC(C)(C)N1O
inactive: [1] 3.6% | [2] 0.45% | [3] 14.9% | [4] -4.3% | [5] -3% | [6] 12.5%

Cc1cnc2[nH]c(-c3cccc4ccccc34)cc(=O)c2c1
inactive: [1] 13.2% | [2] 7% | [3] 16.1% | [4] -6.6% | [5] 14.9% | [6] -21.6%

Cc1ccc(N=C2C(=Nc3ccc(C)cc3)N(c3ccc(C)cc3)C(=S)N2C(=O)c2ccccc2)cc1
inactive: [1] -5.4% | [2] -27.1% | [3] 7.9% | [4] 26.3% | [5] -29.6% | [6] -13.1%

CC(CN(C)C)C(/C=C/c1ccccc1)=N\Nc1ccccc1 (stereo unspecified)
inactive: [1] -5.7% | [2] 23.4% | [3] 7.85% | [4] -6.3% | [5] -2.1% | [6] 3.25%

O=C1c2ccccc2C(=Cc2cccnc2)c2ccccc21
inactive: [1] 35.3% | [2] 31.9% | [3] 30.1% | [4] 20.2% | [5] 55.1% | [6] 40.7%

CC(=O)C1=C(C)Cn2c(=O)c3ccccc3c(=O)n2C1
inactive: [1] -4.7% | [2] -18.5% | [3] -10.7% | [4] 10% | [5] -15.7% | [6] -0.05%

CC(=O)SC12CCCN1C(=O)C1(SC(C)=O)CCCN1C2=O (stereo unspecified)
inactive: [1] 40.5% | [2] 26.4% | [3] 45.2% | [4] -28.9% | [5] 3.3% | [6] 37%

CN(C)CCCNC(=O)NCCCCCCNC(=O)NCCCN(C)C
inactive: [1] 13.1% | [2] -9.85% | [3] 31.7% | [4] 18.4% | [5] 32.4% | [6] 19%

CCOC(=S)SC(=S)SC(=S)OCC
inactive: [1] 1.15% | [2] -27.1% | [3] 2.6% | [4] -27.8% | [5] -7.75% | [6] -22.2%

COC(=O)Nc1cccc(NC(=O)C(=O)O)c1
inactive: [1] -0.1% | [2] 3.75% | [3] -0.95% | [4] -29.4% | [5] -4.7% | [6] -0.9%

C/C(=C/CCl)[N+](=O)[O-]
inactive: [1] 36.4% | [2] -10.4% | [3] -4.95% | [4] -7.35% | [5] -8.95% | [6] 14.1%

c1cc2c3c(c1)ccc1cccc(c13)CC2
inactive: [1] 4.45% | [2] -34.1% | [3] 3.3% | [4] 1.5% | [5] -22.8% | [6] 13.9%

COc1cccc(N2C(=O)c3c(c4[nH]c5ccccc5c4c4ccc(C(C)(C)C)cc34)C2=O)c1
inactive: [1] -19.2% | [2] -15.1% | [3] -15.4% | [4] 18.3% | [5] -34% | [6] -12.1%

Cc1ccc2nc(C)cc(NC(=O)c3ccccc3)c2c1
inactive: [1] 13.6% | [2] 8.45% | [3] 8.55% | [4] -18.1% | [5] -5.3% | [6] 24.2%

CC(C)C1NC(C(=O)O)C(C)(C)S1 (stereo unspecified)
inactive: [1] 1.75% | [2] 6.6% | [3] -1.6% | [4] 4.05% | [5] 0.35% | [6] -16.1%

O=C1CCC(N2C(=O)C3C4CCC(O4)C3C2=O)C(=O)O1 (stereo unspecified)
inactive: [1] 12.9% | [2] 3% | [3] 13.9% | [4] 13.8% | [5] 13.8% | [6] 7.85%

Cc1ccc(CO)c(O)c1
inactive: [1] 8.65% | [2] -7.25% | [3] -5.55% | [4] 6.4% | [5] 3.75% | [6] 2.15%

CC(O)C(NC(=O)Nc1ncnc2nc[nH]c12)C(=O)O (stereo unspecified)
inactive: [1] 8.8% | [2] 4.3% | [3] -2% | [4] 7.75% | [5] -14.2% | [6] 16.9%

O/N=C1\CCn2cccc21
inactive: [1] -12.1% | [2] 15.1% | [3] -18.2% | [4] 0.25% | [5] 19.4% | [6] -11.2%

CC(C)(C)C(=O)C[n+]1ccccc1
inactive: [1] 3.85% | [2] -6.45% | [3] 8.45% | [4] -15% | [5] 5.35% | [6] 15.2%
